Source: ChEMBL document CHEMBL2218924, “A broad activity screen in support of a chemogenomic map for kinase signalling research and drug discovery” (Biochem J, 2013)

Legend:
[1] = target: T1, Protein kinase C zeta type (Homo sapiens) (UniProt Q05513); conditions: at 1 µM
T1 sequence (whole entry): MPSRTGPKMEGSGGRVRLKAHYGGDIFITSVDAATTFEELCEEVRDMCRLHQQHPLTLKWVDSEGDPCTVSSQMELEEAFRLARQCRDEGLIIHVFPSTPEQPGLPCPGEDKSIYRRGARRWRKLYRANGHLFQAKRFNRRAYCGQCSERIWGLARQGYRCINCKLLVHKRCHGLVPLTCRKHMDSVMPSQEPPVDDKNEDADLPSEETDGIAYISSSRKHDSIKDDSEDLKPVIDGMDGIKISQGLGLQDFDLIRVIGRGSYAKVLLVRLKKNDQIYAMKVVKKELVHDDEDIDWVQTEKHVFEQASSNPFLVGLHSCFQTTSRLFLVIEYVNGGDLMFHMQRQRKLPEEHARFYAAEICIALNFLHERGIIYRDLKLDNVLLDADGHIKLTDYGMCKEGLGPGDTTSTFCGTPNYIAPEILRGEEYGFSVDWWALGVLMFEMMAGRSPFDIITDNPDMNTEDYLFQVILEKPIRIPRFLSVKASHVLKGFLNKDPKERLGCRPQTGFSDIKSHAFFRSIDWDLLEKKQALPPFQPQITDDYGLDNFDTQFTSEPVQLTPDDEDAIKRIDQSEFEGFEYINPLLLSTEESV

[2] = target: T2, Mitogen-activated protein kinase kinase kinase 5 (Homo sapiens) (UniProt Q99683); conditions: at 10 µM
T2 sequence (whole entry): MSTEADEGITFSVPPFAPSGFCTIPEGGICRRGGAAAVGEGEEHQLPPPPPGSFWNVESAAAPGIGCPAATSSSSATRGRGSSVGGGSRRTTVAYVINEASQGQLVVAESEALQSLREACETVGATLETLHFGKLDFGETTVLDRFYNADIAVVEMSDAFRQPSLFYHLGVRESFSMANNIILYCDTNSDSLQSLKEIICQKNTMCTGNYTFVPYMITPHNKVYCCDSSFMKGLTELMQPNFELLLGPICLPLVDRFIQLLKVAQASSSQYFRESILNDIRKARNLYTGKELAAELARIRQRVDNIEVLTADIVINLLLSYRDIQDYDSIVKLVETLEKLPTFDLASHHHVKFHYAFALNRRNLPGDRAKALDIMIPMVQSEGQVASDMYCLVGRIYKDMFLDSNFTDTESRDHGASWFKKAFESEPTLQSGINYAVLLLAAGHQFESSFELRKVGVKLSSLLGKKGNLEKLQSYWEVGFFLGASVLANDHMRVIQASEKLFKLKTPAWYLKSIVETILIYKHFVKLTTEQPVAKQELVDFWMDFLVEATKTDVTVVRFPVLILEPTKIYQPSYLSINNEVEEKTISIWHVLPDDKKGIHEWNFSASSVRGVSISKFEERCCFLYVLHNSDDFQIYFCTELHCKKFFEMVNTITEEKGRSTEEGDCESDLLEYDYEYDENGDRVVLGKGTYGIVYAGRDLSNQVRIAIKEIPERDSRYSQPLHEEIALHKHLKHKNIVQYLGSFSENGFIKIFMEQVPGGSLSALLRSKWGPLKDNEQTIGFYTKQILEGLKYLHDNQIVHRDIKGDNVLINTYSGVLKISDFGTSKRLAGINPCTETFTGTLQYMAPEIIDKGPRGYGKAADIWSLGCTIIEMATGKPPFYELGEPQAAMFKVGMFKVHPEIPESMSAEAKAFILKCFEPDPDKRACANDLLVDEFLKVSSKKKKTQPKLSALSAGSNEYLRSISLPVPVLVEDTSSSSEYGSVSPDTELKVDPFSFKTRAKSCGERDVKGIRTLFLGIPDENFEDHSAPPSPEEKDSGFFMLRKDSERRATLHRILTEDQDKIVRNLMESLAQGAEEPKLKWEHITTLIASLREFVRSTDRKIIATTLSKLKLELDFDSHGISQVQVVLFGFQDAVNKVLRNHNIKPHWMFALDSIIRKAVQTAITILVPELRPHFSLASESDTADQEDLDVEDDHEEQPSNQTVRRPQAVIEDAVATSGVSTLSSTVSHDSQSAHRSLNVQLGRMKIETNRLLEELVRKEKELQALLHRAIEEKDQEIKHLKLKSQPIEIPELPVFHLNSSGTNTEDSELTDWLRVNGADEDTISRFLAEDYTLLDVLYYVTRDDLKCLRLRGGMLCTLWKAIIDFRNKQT

[3] = target: Tyrosine-protein kinase ABL1 (Homo sapiens) (UniProt P00519); conditions: at 1 µM
Tyrosine-protein kinase ABL1 (Homo sapiens), sequence (P00519 whole entry): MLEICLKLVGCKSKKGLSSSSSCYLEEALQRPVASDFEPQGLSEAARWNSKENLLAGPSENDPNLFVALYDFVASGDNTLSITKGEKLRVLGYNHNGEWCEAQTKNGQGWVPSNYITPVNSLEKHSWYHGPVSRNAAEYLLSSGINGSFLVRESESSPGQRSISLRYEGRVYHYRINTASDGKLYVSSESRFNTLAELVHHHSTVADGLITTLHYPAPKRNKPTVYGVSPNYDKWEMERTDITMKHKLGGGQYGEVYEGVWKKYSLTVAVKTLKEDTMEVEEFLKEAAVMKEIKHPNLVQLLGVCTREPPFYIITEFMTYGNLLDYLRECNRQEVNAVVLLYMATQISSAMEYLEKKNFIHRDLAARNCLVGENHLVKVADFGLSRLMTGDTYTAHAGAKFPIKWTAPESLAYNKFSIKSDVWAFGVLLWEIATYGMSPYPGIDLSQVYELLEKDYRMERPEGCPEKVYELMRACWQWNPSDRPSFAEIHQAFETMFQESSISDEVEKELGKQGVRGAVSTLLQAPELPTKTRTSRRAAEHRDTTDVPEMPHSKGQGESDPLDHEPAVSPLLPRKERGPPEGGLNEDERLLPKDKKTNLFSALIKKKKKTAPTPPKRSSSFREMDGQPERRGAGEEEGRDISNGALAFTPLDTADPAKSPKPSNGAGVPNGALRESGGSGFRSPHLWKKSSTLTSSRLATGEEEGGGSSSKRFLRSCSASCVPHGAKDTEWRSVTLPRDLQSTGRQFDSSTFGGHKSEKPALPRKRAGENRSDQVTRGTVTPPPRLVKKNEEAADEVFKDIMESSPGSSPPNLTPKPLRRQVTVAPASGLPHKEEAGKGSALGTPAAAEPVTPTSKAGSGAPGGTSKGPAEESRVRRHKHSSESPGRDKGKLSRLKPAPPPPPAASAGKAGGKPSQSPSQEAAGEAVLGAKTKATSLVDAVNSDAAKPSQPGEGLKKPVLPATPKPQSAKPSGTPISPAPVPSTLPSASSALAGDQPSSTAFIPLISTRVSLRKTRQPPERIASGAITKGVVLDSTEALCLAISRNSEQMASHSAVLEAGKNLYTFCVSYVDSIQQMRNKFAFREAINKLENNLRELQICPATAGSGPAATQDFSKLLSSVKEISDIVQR

[4] = target: Tyrosine-protein kinase ABL1 (Homo sapiens) (UniProt P00519); conditions: at 10 µM
[5] = target: Tyrosine-protein kinase ABL2 (Homo sapiens) (UniProt P42684); conditions: at 1 µM
Tyrosine-protein kinase ABL2 (Homo sapiens), sequence (P42684 whole entry): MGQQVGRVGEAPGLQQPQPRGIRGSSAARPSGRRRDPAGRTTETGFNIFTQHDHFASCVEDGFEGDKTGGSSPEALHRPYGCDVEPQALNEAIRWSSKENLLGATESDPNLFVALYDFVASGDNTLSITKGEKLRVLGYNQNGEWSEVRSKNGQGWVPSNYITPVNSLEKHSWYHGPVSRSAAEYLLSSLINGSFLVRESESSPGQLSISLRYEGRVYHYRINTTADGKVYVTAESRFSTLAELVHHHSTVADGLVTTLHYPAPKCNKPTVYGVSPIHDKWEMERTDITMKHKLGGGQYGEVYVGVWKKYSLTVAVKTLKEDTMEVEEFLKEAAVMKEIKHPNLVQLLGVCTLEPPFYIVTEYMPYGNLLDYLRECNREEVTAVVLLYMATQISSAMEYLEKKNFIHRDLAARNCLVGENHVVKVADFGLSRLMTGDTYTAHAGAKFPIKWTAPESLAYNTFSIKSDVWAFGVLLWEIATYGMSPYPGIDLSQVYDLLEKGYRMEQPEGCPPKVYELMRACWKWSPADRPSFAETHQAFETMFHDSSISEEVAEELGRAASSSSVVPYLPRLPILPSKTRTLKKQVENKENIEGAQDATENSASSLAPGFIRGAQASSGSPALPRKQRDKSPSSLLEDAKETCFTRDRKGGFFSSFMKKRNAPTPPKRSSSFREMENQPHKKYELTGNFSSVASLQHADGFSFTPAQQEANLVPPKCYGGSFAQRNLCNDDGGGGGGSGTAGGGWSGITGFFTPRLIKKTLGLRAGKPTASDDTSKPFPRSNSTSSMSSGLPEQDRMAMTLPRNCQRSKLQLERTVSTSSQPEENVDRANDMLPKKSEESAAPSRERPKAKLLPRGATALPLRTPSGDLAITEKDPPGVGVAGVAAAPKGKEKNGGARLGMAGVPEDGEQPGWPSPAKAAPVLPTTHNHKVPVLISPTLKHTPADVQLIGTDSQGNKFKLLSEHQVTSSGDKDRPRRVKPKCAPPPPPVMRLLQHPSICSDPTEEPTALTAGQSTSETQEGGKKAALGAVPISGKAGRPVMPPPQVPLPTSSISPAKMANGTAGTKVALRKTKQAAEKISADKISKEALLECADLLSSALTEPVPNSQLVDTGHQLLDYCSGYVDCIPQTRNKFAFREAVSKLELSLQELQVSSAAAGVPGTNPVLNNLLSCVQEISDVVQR

[6] = target: Tyrosine-protein kinase ABL2 (Homo sapiens) (UniProt P42684); conditions: at 10 µM
[7] = target: T3, Aurora kinase A (Homo sapiens) (UniProt O14965); conditions: at 1 µM
T3 sequence (whole entry): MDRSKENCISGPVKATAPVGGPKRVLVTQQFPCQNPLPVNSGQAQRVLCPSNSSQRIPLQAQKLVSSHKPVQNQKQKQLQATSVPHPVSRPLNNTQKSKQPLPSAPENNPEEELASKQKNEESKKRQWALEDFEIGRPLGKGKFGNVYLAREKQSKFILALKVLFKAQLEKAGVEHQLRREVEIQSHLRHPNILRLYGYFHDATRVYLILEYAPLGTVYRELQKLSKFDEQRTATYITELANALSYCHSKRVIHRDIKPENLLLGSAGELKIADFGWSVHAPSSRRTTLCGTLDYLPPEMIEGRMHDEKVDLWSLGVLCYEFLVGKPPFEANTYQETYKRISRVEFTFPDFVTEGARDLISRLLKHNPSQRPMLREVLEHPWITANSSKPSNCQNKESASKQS

[8] = target: T3, Aurora kinase A (Homo sapiens); conditions: at 10 µM
[9] = target: Aurora kinase B (Homo sapiens) (UniProt Q96GD4); conditions: at 1 µM
Aurora kinase B (Homo sapiens), sequence (Q96GD4 whole entry): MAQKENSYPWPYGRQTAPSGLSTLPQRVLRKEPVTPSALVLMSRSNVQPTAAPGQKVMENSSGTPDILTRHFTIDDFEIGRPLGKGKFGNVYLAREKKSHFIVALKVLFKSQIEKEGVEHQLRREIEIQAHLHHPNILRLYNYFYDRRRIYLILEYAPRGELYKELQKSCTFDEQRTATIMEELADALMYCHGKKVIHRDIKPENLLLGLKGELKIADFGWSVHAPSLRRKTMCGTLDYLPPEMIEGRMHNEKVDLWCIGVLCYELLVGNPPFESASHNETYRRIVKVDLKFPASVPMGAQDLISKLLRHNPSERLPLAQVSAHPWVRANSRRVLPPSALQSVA

[10] = target: Aurora kinase B (Homo sapiens) (UniProt Q96GD4); conditions: at 10 µM

Row | Compound | residual activity [1] | residual activity [2] | residual activity [3] | residual activity [4] | residual activity [5] | residual activity [6] | residual activity [7] | residual activity [8] | residual activity [9] | residual activity [10]
1 | COc1ccc(OC)c2c(=S)c3ccccc3[nH]c12 | 104% (inactive) | 97% | 97% | 89% | 116% | 84% | 116% | 90% | 93% | 52%
2 | CCN(CC)C(=O)c1ccc(Nc2nc(OCC3CCCCC3)c3nc[nH]c3n2)cc1 | 96% (inactive) | 24% | 46% | 6% | 52% | 9% | 1% | 5% | -1% | 0%
3 | O=C1NC(=O)c2cc(Nc3ccc(F)cc3)c(Nc3ccc(F)cc3)cc21 | 101% (inactive) | 92% | 85% | 87% | 90% | 58% | 89% | 79% | 124% | 120%
4 | O=c1c2ccccc2[nH]c(=S)n1CCN1CCC(=C(c2ccc(F)cc2)c2ccc(F)cc2)CC1 | 101% (inactive) | 116% | 86% | 124% | 93% | 74% | 119% | 108% | 95% | 115%
5 | c1ccc2c(-c3ccncc3)c[nH]c2c1 | 94% (inactive) | 77% | 98% | 100% | 110% | 72% | 99% | 76% | 92% | 70%
6 | Cn1cc(/C=C2\C(=O)Nc3ccc(S(N)(=O)=O)cc32)c2ccccc21 | 101% (inactive) | 7% | 57% | 22% | 57% | 31% | -4% | 4% | 3% | 0%
7 | Oc1ccc(-c2nc(-c3ccc(F)cc3)c(-c3ccncc3)[nH]2)cc1 | 113% (inactive) | 80% | 98% | 95% | 78% | 41% | 105% | 89% | 69% | 58%
8 | N#C/C(=C(\N)Sc1ccc(N)cc1)c1ccccc1C(F)(F)F | 105% (inactive) | 103% | 94% | 87% | 88% | 82% | 75% | 70% | 26% | 15%
9 | CNc1cc2c(Nc3cccc(Br)c3)ncnc2cn1 | 99% (inactive) | 112% | 85% | 87% | 93% | 79% | 60% | 71% | 43% | 10%
10 | O=C1Nc2ccccc2/C1=C1/Nc2ccccc2/C1=N\OCCC(O)CO (stereo not given) | 95% (inactive) | 29% | 61% | 43% | 45% | 18% | 7% | 3% | -1% | -1%
11 | C[C@@H](N)[C@H]1CC[C@H](C(=O)Nc2ccncc2)CC1 | 103% (inactive) | 96% | 113% | 101% | 107% | 100% | 95% | 89% | 73% | 82%
12 | CC#CC(=O)Nc1cc2c(Nc3ccc(F)c(Cl)c3)ncnc2cn1 | 97% (inactive) | 94% | 92% | 91% | 118% | 74% | 106% | 108% | 114% | 85%
13 | Cn1nc2c3c(cccc31)C(=O)c1ccccc1-2 | 102% (inactive) | 29% | 101% | 70% | 102% | 86% | 79% | 74% | 75% | 6%
14 | O=C1NC(=O)/C(=C\c2ccc3nccnc3c2)S1 | 104% (inactive) | 80% | 100% | 81% | 89% | 86% | 94% | 46% | 71% | 39%
15 | COc1cccc(-c2cc(=O)c3ccccc3o2)c1N | 111% (inactive) | 112% | 111% | 92% | 115% | 74% | 122% | 107% | 113% | 103%
16 | c1ccc(-c2n[nH]c3c2oc2ccccc23)cc1 | 99% (inactive) | 90% | 96% | 77% | 115% | 93% | 53% | 31% | 39% | 4%
17 | CO[C@H]1[C@@H](OC)C[C@H](C)[C@@H](OC)C2=CC(=O)C=C(NC(=O)/C(C)=C/C=C/[C@H](OC)[C@@H](OC(N)=O)/C(C)=C/[C@@H]1C)C2=O | 104% (inactive) | 99% | 94% | 68% | 111% | 105% | 77% | 86% | 72% | 68%
